# Source: PubChem BioAssay AID1456 (Vanderbilt High Throughput Screening Facility, 2008)
# About 4,100 (2.2%) of roughly 190,000 compounds were called active. Only a selection was taken, and actives are over-represented in it overall. Unmarked numbers belong to inactive results.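 How the source made its calls: active means thallium flux slope and its plate-corrected score both differing from the plate sample mean at a set confidence after two filtering rounds, in either direction; inactive means the rest.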
# Biological target: Solute carrier family 12 member 5 (Homo sapiens) (UniProt Q9H2X9)
# Test: modulation of human KCC2 ion transport – cell-based, HEK293 KCC2, FluoZin-2 fluorescence, MLSMR, primary screen (AID 1456);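 further: slope of fluorescence scaled to starting intensity during 10 to 20 s after thallium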
# Conditions: KCC2 cells, thallium flux FluoZin-2 fluorescence; at 10 µM
# Solute carrier family 12 member 5 (Homo sapiens), sequence (Q9H2X9 whole entry, looked up): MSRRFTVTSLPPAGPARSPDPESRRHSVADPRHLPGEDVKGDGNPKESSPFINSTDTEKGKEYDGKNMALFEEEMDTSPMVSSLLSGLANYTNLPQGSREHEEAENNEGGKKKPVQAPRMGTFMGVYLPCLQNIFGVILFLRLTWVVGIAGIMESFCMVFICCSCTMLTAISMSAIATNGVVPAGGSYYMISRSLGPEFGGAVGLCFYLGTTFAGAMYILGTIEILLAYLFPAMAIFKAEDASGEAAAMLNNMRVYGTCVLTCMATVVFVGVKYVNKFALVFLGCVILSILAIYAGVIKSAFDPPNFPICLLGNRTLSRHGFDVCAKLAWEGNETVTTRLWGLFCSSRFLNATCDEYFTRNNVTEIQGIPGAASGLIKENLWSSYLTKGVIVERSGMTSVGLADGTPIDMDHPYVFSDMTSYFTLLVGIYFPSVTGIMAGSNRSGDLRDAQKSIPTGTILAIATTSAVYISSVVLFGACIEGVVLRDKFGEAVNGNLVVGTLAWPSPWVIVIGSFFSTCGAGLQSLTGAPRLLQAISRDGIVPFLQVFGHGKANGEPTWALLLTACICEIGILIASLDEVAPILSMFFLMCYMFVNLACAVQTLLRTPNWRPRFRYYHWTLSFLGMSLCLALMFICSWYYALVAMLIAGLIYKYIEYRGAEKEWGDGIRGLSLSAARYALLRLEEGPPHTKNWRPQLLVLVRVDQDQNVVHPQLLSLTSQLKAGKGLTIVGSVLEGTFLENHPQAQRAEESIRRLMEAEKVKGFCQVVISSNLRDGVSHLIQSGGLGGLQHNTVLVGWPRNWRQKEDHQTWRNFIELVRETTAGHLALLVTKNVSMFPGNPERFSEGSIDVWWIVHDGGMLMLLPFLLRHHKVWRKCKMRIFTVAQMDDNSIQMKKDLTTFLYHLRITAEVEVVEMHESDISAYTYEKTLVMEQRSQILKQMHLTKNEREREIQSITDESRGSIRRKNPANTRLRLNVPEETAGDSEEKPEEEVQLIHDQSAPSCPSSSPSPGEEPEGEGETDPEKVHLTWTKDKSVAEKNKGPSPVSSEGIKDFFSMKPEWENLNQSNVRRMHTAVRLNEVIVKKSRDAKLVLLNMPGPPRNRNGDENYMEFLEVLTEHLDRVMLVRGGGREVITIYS
row,Structure (SMILES),B-score of Tl+ flux slope (higher = more flux/activation; lower = inhibition)
1,O=C(CN1CCN(c2ccc(Cl)cc2)CC1)NCc1cccs1,-1.03
2,COc1ccc(OCC(=O)NNC(=O)c2ccc(-c3ccccc3)cc2)cc1,-0.294
3,CCOC(=O)CSc1nc(C)c(Oc2ccc(Cl)cc2Cl)c(=O)[nH]1,-0.98
4,CCc1cc(-c2n[nH]c(=S)n2CC(C)C)cs1,8.35 (active)
5,O=C(c1cccc(C(=O)N2CCc3ccccc32)n1)N1CCc2ccccc21,0.134
6,CCCCN1Cc2c(nc3cc(-c4ccccc4)[nH]n3c2=O)C1=O,-0.758
7,COc1ccc(-c2nn(C)c(=O)c3ccccc23)cc1CNC(=O)C1CCCCC1,-0.0309
8,COC(=O)c1nc2ccccc2s1,-0.0154
9,S=c1[nH]nc2c3c4c(sc3ncn12)CCCC4,6.7 (active)
10,CC(C)N1C(=O)C2C(C(=O)NC3CCCCC3)C3C=CC2(O3)C1C(=O)NC1CCCC1 (stereo not drawn),-0.424
11,O=C(NCc1ccco1)c1nc(-c2ccccc2)n(-c2ccccc2)n1,-2.03
12,CC(C)C(NC(=O)c1ccc(Cl)cc1)C(=O)O (stereo not drawn),1.28
13,CCOC(=O)C1=C(C)NC(=O)N(C(C)=O)C1c1ccc(Cl)cc1 (stereo not drawn),-1.98
14,Cc1cc(C)nc(SCc2cn3c(C)cc(C)nc3n2)n1,-0.647
15,C/C(=N\NC(=S)NC1CCCCC1)c1ccc(C)o1,13.6 (active)
16,Cc1cc(C(=O)NNC(=S)NC(C)c2ccccc2)cs1 (stereo not drawn),-1.17
17,O=C(CCCn1c(SCC(=O)c2ccccc2)nc2ccccc2c1=O)NCC1CCCO1 (stereo not drawn),-0.113
18,O=C(Nc1ccc2oc(-c3ccccc3F)nc2c1)c1ccco1,-4.45 (active)
19,S=c1[nH]nc(-c2cc(-c3ccccc3)n[nH]2)n1/N=C/c1c2ccccc2cc2ccccc12,-1.01
20,Cn1c(CC2Sc3ccccc3NC2=O)nnc1SCC(=O)c1ccc(Cl)cc1 (stereo not drawn),-2.19
21,O=C(Nc1ccc(N2CCN(C(=O)c3ccccc3)CC2)c(Cl)c1)c1cccnc1,1.08
22,CN(C)c1cc(-c2ccc(F)cc2)oc(=O)c1Cl,0.0271
23,COc1ccc(C(=O)N/N=C2\CCS(=O)(=O)c3ccc(F)cc32)cc1OC,0.15
24,CC(NC(=O)C(=O)Nc1nccs1)c1ccccc1 (stereo not drawn),2.74
25,COCCNC(=S)N1CCN(C)CC1,1.24

row,Structure (SMILES),B-score of Tl+ flux slope (higher = more flux/activation; lower = inhibition)
1,CCOc1ccc(NC(=S)N2CCCCCC2)cc1,-0.294
2,O=C(Nc1ccn(Cc2ccccc2)n1)c1cccc(F)c1,-4.17 (active)
3,O=C(CCCOc1ccc(Cl)cc1Cl)NNC(=O)C1CCC1,-0.669
4,COCCNc1nc(-c2ccccc2)nc2c1oc1ccccc12,0.0873
5,COc1ccc(OCC(O)CNCCNc2nccc(C(F)(F)F)n2)cc1 (stereo not drawn),0.542
6,O=C(c1ccncc1)N1CCN(c2ccc3ccccc3n2)CC1,-0.588
7,Cc1cccc(NC(=O)NC(=S)NC(=O)c2ccccc2)c1,16.4 (active)
8,COc1ccc(C(=O)C2CCCN(C(=O)c3cnsn3)C2)c(C)c1 (stereo not drawn),-0.0096
9,COc1ccccc1-n1cnc2cc(C(=O)NCC3CCCO3)ccc21 (stereo not drawn),0.84
10,CCn1c(SCC(=O)c2ccc3ccccc3c2)nnc1-c1cccs1,-5.11 (active)
11,O=C(CCCN1C(=O)/C(=C/c2ccccc2)SC1=S)Nc1ccc(O)cc1,-0.0883
12,CCOC(=O)c1c(NC(=S)Nc2ccccc2C)sc2c1CCC2,-0.787
13,COC(=O)c1cc2c(N)c(C(=O)c3ccc(Cl)cc3)sc2nc1C(OC)OC,0.11
14,CCC(CC)NC(=O)CSc1nnc(-c2c[nH]c3ccccc23)o1,-3.08 (active)
15,COc1cc(OC)cc(/C(N)=N/O)c1,-0.654
16,O=S(=O)(Nc1ccc(OC(F)(F)F)cc1)c1cccc2nonc12,-0.299
17,COc1cc(NC(=O)c2ccc(CNc3c(N4CCCC4)c(=O)c3=O)cc2)cc(OC)c1OC,0.127
18,COc1cccc(Nc2nc(N)c([N+](=O)[O-])c(NCc3ccco3)n2)c1,-0.0593
19,COc1ccc(C2CC(c3ccc(Cl)cc3Cl)Nc3nc(N)nn32)cc1OC (stereo not drawn),1.07
20,Cc1onc(-c2ccccc2)c1C(=O)NNC(=S)NC(=O)c1ccc(F)cc1,8.51 (active)
21,Cn1cc(S(=O)(=O)NC(c2ccccc2)c2ccccc2)c(=O)n(C)c1=O,1.52
22,O=C(CN1C(=O)COc2ccccc21)Nc1ccc(F)cc1,0.048
23,O=C(CN1CCCC1)N1CCN(c2ccccc2)CC1,0.962
24,c1nnc2c3c4c(sc3ncn12)CCC4,-0.0315
25,NC(=O)C1(C(N)=O)OC1c1ccc(Cl)cc1Cl (stereo not drawn),0.213

row,Structure (SMILES),B-score of Tl+ flux slope (higher = more flux/activation; lower = inhibition)
1,Cc1nnc2n1N=C(c1ccc3c(c1)NC(=O)CO3)CS2,-0.931
2,CCCc1nc2sc3c(c2c(=O)n1NC(=O)CCCl)CCCC3,-1.28
3,CCOC(=O)c1ccc(N=C2SC(C(=O)NC)CC(=O)N2CCc2ccccc2)cc1 (stereo not drawn),0.234
4,Cc1onc(-c2ccc(Cl)cc2)c1-c1ccnn1S(=O)(=O)c1ccc(Cl)cc1,0.0713
5,COC(=O)c1ccc(COc2cc([N+](=O)[O-])cc3cccnc23)cc1,0.95
6,O=C(Nc1ccc(S(=O)(=O)Nc2nccs2)cc1)c1cc(-c2ccncc2)nc2ccccc12,-0.477
7,N#Cc1nc(COc2ccc(-c3ccccc3)cc2)oc1NCc1cccnc1,-4.77 (active)
8,O=C(NNC(=O)c1csc(-c2cccnc2)n1)Nc1ccc(Cl)cc1,-0.334
9,CC(C)n1cnc2c(Nc3cccc(Cl)c3)nc(N(CCO)CCCO)nc21,-2.56 (active)
10,COCCCNC(=S)NC(=O)c1ccccc1,1.23
11,COc1ccc2cc(CCl)c(Cl)nc2c1,0.0416
12,O=S(=O)(NCCc1csc(-c2ccccc2)n1)c1cccnc1,-0.711
13,COc1ccc(-c2csc(NC3OC(=O)c4ccccc43)n2)cc1 (stereo not drawn),0.605
14,Cc1ccc(/C=N/NC(=O)CNC(=O)COc2ccccc2)o1,1.42
15,Cc1nnc(SCC(=O)N2CCc3ccccc32)n1-c1ccccc1,0.58
16,CCOc1ccc(NS(=O)(=O)c2ccc(C)c(C(N)=O)c2)cc1,-0.277
17,CCOC(=O)c1cc(C#N)c(N2CCCCC2)nc1-c1ccccc1,0.496
18,O=C(Nc1ccccc1)Nc1nc2ccccc2s1,0.018
19,O=C(c1cc(-c2ccc(O)cc2)on1)N1CCCc2ccccc21,-2.96 (active)
20,C/C(=N/NC(=O)CN1CCN(S(=O)(=O)c2ccc(Br)cc2)CC1)c1ccncc1,0.498
21,COc1ccc(OCc2n[nH]c(=S)n2N)cc1,0.178
22,O=C(Nc1nncs1)c1ccccc1NS(=O)(=O)c1cccs1,-1.71
23,S=C(Nc1cccc(Cl)c1)Nc1ccc2cn[nH]c2c1,-0.0612
24,Cc1ccc2c(c1)nnc1nnc(SCC(=O)O)n12,-0.0291
25,O=C(Nc1nc2c(F)cc(F)cc2s1)C1COc2ccccc2O1 (stereo not drawn),67.4 (active)

row,Structure (SMILES),B-score of Tl+ flux slope (higher = more flux/activation; lower = inhibition)
1,CC(=O)N/C(=C\c1ccc(F)cc1)C(=O)NC(Cc1ccccc1)C(=O)O (stereo not drawn),0.0184
2,Cc1nnc(SC(C(=O)Nc2cc(Cl)cc(Cl)c2)c2ccccc2)[nH]c1=O (stereo not drawn),-4.12 (active)
3,Cc1ccc(NC(=S)NC(=O)c2ccc(-c3ccccc3)cc2)c(C)c1,1.26
4,CC(=O)NC(=S)Nc1ccc(NC(=S)NC(=O)c2ccc([N+](=O)[O-])cc2)cc1,0.484
5,O=C(Nc1cccnc1)c1cc([N+](=O)[O-])ccc1Cl,-0.0312
6,O=C(Nc1ccncc1)c1ccccc1[N+](=O)[O-],1.37
7,CCOc1ccccc1C1CC(c2ccc(Cl)cc2)Nc2nc(N)nn21 (stereo not drawn),-3.62 (active)
8,CCN(CC)CCn1c(=S)[nH]c2ncccc2c1=O,0.847
9,CN(Cc1nc(-c2cnccn2)no1)Cc1n[nH]c2c1CCCCC2,-2.53
10,CCCCn1c(=S)[nH]c2cc(S(=O)(=O)N3CCCCC3)ccc21,0.854
11,OC(c1ccccc1)C(CN1CCOCC1)c1ccccc1 (stereo not drawn),0.0146
12,O=C(CCc1ccccc1)NNC(=O)c1ccc(Br)cc1,-1.74
13,CCn1c(=O)cc(OCC(=O)NCCCN2CCN(c3cccc(Cl)c3)CC2)c2ccccc21,-4.58
14,S=c1[nH]nc(-c2cccs2)n1/N=C/c1cccs1,8.64
15,COc1cccc(CNC(=O)Cc2csc(Nc3nc(=S)[nH]c4ccccc34)n2)c1,16.7 (active)
16,C=CCNC(=O)CSc1nc2scc(-c3ccco3)c2c(=O)n1CC=C,-0.677
17,Cc1ccc(N(C(=O)c2sc(C)nc2C)C(C(=O)NC(C)(C)C)c2ccncc2)cc1 (stereo not drawn),0.0067
18,S=c1nc(C23CC4CC(CC(C4)C2)C3)nc2sccn12,2.46
19,CC(C)(C)c1cc(C(=O)NN)n(Cc2ccc(Cl)cc2Cl)n1,-0.315
20,Cc1cc(C)cc(C(=O)NCC(=O)OCC(=O)N2CCCCC2)c1,1.11
21,Clc1cccc(CN2COc3c(cc(Cl)c4cccnc34)C2)c1,4.19 (active)
22,Cc1ccc(/C=N/NC(=S)NC2CCCCC2)o1,13.3 (active)
23,COc1ccc(CCN2C(=O)CC(N3CCC(C(N)=O)CC3)C2=O)cc1OC (stereo not drawn),0.129
